Targets with a hit are over-represented here; the source holds about 7,900 in all. About 0.6% of all pairs of compound and target were hits.
Tests used:
Assay in all cases: log2 fold change, soluble protein after heating vs DMSO (PISA); higher = thermal stabilisation; K562 cells, 10 uM, 30 min; active = over 0.2 and 3.5 SD of the protein, either way, in both replicates (recomputed)
[1] = compound: COC1=CC=C(C=C1)CN2C=CC3=C2C=C(C=C3)C(=O)NO
Outline: (§1)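 K562 cells at 2×10^6 cells/mL were exposed to 10 μM compound for 30 min, then aliquots were heated for 3 min across 48°C-58°C, pooled, and extracted in PBS containing 0.5% NP-40 at 4°C. The supernatant after 21,000xg for 90 min was taken as soluble protein and measured by TMTpro 16plex LC-MS/MS with channel sums equalised. Thermal stability is reported relative to control samples, with values from duplicates. Fold changes are given on a log2 scale.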

filanesib = compound: CON(C)C(=O)N1N=C(c2cc(F)ccc2F)S[C@@]1(CCCN)c1ccccc1 [filanesib]
Outline: as §1

zotarolimus = compound: CO[C@H]1C[C@@H]2CC[C@@H](C)[C@@](O)(O2)C(=O)C(=O)N2CCCC[C@H]2C(=O)O[C@H]([C@H](C)C[C@@H]2CC[C@H](n3cnnn3)[C@H](OC)C2)CC(=O)[C@H](C)/C=C(\C)[C@@H](O)[C@@H](OC)C(=O)[C@H](C)C[C@H](C)/C=C/C=C/C=C/1C [zotarolimus]
Outline: as §1

idasanutlin = compound: COc1cc(C(=O)O)ccc1NC(=O)[C@@H]1N[C@@H](CC(C)(C)C)[C@](C#N)(c2ccc(Cl)cc2F)[C@H]1c1cccc(Cl)c1F [idasanutlin]
Outline: as §1

alisertib = compound: COc1cc(Nc2ncc3c(n2)-c2ccc(Cl)cc2C(c2c(F)cccc2OC)=NC3)ccc1C(=O)O [alisertib]
Outline: as §1

[2] = compound: COc1cc2nc(-c3cc(F)ccc3O)nc(N[C@@H]3CNC[C@H]3C(C)(C)O)c2cc1OC
Outline: as §1

gefitinib = compound: COc1cc2ncnc(Nc3ccc(F)c(Cl)c3)c2cc1OCCCN1CCOCC1 [gefitinib]
Outline: as §1

[3] = compound: COc1cccc2cc(-c3nc([C@H]4CC[C@H](C(=O)O)CC4)n4ncnc(N)c34)[nH]c12
Outline: as §1

lapatinib = compound: CS(=O)(=O)CCNCc1ccc(-c2ccc3ncnc(Nc4ccc(OCc5cccc(F)c5)c(Cl)c4)c3c2)o1 [lapatinib]
Outline: as §1

pictilisib = compound: CS(=O)(=O)N1CCN(Cc2cc3nc(-c4cccc5[nH]ncc45)nc(N4CCOCC4)c3s2)CC1 [pictilisib]
Outline: as §1

[4] = compound: CS(=O)(=O)c1ccc(-c2cnc(N)c(C(=O)Nc3ccccc3)n2)cc1
Outline: as §1

crizotinib = compound: C[C@@H](Oc1cc(-c2cnn(C3CCNCC3)c2)cnc1N)c1c(Cl)ccc(F)c1Cl [crizotinib]
Outline: as §1

[5] = compound: C[C@@H]1COCCN1C2=NC(=NC(=C2)C3(CC3)S(=O)(=O)C)C4=C5C=CNC5=CC=C4
Outline: as §1

[6] = compound: C[C@H](C1=CC=C(C=C1)C(=O)NC2=C3C=CNC3=NC=C2)N
Outline: as §1

duvelisib = compound: C[C@H](Nc1ncnc2nc[nH]c12)c1cc2cccc(Cl)c2c(=O)n1-c1ccccc1 [duvelisib]
Outline: as §1

gandotinib = compound: Cc1cc(Nc2cc(CN3CCOCC3)c3nc(C)c(Cc4ccc(Cl)cc4F)n3n2)n[nH]1 [gandotinib]
Outline: as §1

tozasertib = compound: Cc1cc(Nc2cc(N3CCN(C)CC3)nc(Sc3ccc(NC(=O)C4CC4)cc3)n2)n[nH]1 [tozasertib]
Outline: as §1

[7] = compound: Cc1cc(SCc2sc(-c3ccc(C(F)(F)F)cc3)nc2C)ccc1OCC(=O)O
Outline: as §1

doramapimod = compound: Cc1ccc(-n2nc(C(C)(C)C)cc2NC(=O)Nc2ccc(OCCN3CCOCC3)c3ccccc23)cc1 [doramapimod]
Outline: as §1

ispinesib = compound: Cc1ccc(C(=O)N(CCCN)[C@@H](c2nc3cc(Cl)ccc3c(=O)n2Cc2ccccc2)C(C)C)cc1 [ispinesib]
Outline: as §1

Measured: log2 fold change

RTN4IP1 (UniProt Q8WWV3)
Chain of UniProt Q8WWV3 (Q8WWV3 whole entry, looked up): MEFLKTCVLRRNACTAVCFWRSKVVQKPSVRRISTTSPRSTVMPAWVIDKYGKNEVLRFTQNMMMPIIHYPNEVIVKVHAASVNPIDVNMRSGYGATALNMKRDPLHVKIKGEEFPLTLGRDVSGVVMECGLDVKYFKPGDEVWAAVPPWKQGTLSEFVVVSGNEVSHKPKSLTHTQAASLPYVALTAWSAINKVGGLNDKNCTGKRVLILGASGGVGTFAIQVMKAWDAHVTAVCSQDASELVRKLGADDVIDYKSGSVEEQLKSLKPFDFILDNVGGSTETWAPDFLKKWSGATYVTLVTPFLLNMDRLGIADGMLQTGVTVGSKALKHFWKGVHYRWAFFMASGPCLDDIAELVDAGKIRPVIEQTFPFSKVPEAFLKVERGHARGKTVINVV
inactive: [1] 0.206 | filanesib -0.081 | zotarolimus 0.097 | alisertib -0.22 | [2] -0.013 | gefitinib 0.125 | [3] 0.256 | lapatinib 0.003 | pictilisib -0.003 | [4] 0.015 | crizotinib -0.084 | [5] 0.064 | [6] -0.045 | duvelisib 0.276 | gandotinib 0.117 | tozasertib -0.108 | [7] 0.225 | doramapimod 0.041 | ispinesib -0.137
active: idasanutlin 1.17

RPL38 (UniProt P63173)
active: [5] -0.258
inactive: [1] -0.109 | filanesib 0 | zotarolimus -0.007 | idasanutlin 0.055 | alisertib -0.064 | [2] 0.061 | gefitinib -0.074 | [3] -0.171 | lapatinib 0.05 | pictilisib -0.053 | [4] -0.039 | crizotinib -0.069 | [6] 0.077 | duvelisib -0.064 | gandotinib 0.144 | tozasertib -0.017 | [7] -0.008 | doramapimod 0.017 | ispinesib -0.093

RPS18 (UniProt P62269)
inactive: [1] -0.157 | filanesib 0.118 | zotarolimus 0.012 | idasanutlin 0.046 | alisertib -0.015 | [2] -0.021 | gefitinib -0.013 | [3] -0.109 | lapatinib 0.065 | pictilisib -0.107 | [4] -0.022 | crizotinib 0.033 | [5] -0.244 | [6] 0.222 | duvelisib -0.076 | gandotinib 0.129 | tozasertib 0.016 | [7] -0.002 | doramapimod 0.105 | ispinesib -0.074

RRAS2 isoform 4 (UniProt P62070)
Chain of UniProt P62070 (P62070 whole entry, looked up): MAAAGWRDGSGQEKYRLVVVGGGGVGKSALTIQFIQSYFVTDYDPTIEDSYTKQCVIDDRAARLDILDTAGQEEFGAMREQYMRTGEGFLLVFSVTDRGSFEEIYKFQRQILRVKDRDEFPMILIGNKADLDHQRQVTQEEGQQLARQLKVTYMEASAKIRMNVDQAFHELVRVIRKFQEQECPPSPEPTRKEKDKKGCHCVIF
inactive: [1] 0.004 | filanesib 0.059 | zotarolimus -0.025 | idasanutlin 0.016 | alisertib -0.099 | [2] 0.075 | gefitinib 0.061 | [3] 0.093 | lapatinib 0.017 | pictilisib 0.05 | [4] 0.044 | crizotinib 0.162 | [5] -0.001 | [6] -0.152 | duvelisib -0.002 | gandotinib -0.016 | tozasertib -0.048 | [7] -0.042 | doramapimod 0.012 | ispinesib -0.019

RHEB (UniProt Q15382)
inactive: [1] -0.007 | filanesib -0.08 | zotarolimus 0.016 | idasanutlin -0.049 | alisertib -0.03 | [2] 0.032 | gefitinib 0.015 | [3] 0.057 | lapatinib 0.005 | pictilisib 0.029 | [4] -0.001 | crizotinib 0.038 | [5] 0.096 | [6] -0.041 | duvelisib 0.021 | gandotinib -0.097 | tozasertib -0.025 | [7] -0.009 | doramapimod -0.018 | ispinesib 0.042

RECQL (UniProt P46063)
Chain of UniProt P46063 (P46063 whole entry, looked up): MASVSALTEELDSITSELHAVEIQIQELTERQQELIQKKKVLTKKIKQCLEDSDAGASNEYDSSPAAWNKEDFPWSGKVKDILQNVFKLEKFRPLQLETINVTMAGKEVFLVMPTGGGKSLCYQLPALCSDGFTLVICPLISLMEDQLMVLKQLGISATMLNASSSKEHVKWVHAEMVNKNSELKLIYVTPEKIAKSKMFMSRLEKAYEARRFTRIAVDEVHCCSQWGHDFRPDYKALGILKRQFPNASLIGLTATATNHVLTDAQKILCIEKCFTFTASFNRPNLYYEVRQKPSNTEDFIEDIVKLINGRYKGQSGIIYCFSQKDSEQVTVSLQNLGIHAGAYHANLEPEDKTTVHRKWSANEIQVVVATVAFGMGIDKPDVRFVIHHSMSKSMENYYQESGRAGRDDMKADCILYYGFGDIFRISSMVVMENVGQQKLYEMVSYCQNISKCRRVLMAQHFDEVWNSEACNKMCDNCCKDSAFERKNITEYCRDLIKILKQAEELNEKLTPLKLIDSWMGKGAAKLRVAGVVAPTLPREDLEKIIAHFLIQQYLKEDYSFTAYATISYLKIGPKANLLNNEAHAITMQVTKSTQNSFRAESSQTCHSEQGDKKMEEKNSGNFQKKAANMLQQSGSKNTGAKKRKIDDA
inactive: [1] 0.022 | filanesib -0.091 | zotarolimus 0.035 | idasanutlin -0.056 | alisertib -0.061 | [2] -0.038 | gefitinib -0.004 | [3] 0.031 | lapatinib 0.043 | pictilisib 0.024 | [4] 0.031 | crizotinib 0.033 | [5] 0.112 | [6] -0.082 | duvelisib 0.051 | gandotinib -0.057 | tozasertib 0.001 | [7] 0.003 | doramapimod -0.011 | ispinesib 0.056

RARS (UniProt P54136)
Chain of UniProt P54136 (P54136 whole entry, looked up): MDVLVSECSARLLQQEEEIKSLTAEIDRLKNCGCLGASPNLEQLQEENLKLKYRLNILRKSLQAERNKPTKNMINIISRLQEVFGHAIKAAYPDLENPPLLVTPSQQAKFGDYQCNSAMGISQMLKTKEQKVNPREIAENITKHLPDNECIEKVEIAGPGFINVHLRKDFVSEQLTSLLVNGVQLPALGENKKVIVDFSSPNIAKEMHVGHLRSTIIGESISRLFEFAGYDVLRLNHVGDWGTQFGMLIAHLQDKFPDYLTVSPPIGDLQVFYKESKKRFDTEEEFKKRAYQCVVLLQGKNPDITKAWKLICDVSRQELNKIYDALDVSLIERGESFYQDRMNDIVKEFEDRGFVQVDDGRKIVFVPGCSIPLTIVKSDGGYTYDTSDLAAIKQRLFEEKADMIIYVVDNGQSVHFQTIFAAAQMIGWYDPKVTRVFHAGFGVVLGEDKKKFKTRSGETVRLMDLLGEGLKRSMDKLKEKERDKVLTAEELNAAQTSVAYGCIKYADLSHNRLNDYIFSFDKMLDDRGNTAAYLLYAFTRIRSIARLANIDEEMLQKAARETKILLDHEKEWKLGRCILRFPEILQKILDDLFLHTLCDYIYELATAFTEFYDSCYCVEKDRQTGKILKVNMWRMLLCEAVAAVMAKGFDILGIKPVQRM
inactive: [1] -0.045 | filanesib 0.079 | zotarolimus 0.049 | idasanutlin 0.052 | alisertib -0.059 | [2] -0.032 | gefitinib -0.025 | [3] -0.203 | lapatinib -0.008 | pictilisib -0.07 | [4] -0.001 | crizotinib -0.266 | [5] -0.099 | [6] 0.373 | duvelisib -0.069 | gandotinib 0.018 | tozasertib -0.028 | [7] 0.132 | doramapimod 0.184
active: ispinesib -0.398

SEH1L isoform 1 (UniProt Q96EE3)
inactive: [1] -0.004 | filanesib 0.012 | zotarolimus -0.03 | idasanutlin -0.014 | alisertib -0.024 | [2] 0.025 | gefitinib 0.015 | [3] 0.038 | lapatinib -0.045 | pictilisib 0.017 | [4] -0.03 | crizotinib 0.04 | [5] -0.008 | [6] -0.028 | duvelisib 0.016 | gandotinib -0.069 | tozasertib 0.011 | [7] 0.01 | doramapimod 0.011 | ispinesib 0.054

SGPL1 (UniProt O95470)
Chain of UniProt O95470 (O95470 whole entry, looked up): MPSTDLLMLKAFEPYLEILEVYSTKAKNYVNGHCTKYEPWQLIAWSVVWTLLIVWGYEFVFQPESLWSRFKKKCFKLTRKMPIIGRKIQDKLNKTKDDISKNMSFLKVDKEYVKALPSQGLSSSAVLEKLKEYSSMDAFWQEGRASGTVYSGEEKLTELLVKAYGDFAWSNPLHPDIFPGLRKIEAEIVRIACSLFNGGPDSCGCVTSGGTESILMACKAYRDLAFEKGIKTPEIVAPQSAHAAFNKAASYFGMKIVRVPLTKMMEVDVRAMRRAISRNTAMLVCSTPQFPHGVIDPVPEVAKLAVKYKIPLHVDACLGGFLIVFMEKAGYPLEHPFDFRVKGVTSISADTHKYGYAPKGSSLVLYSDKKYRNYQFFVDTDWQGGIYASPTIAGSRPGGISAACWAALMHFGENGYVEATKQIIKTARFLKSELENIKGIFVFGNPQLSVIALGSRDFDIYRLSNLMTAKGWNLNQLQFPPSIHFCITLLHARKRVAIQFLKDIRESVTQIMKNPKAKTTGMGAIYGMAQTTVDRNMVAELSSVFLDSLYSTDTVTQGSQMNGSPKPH
inactive: [1] -0.064 | filanesib 0.107 | zotarolimus -0.011 | idasanutlin 0.051 | alisertib -0.046 | [2] 0.012 | gefitinib 0.001 | [3] -0.115 | lapatinib 0.04 | pictilisib -0.013 | [4] 0.095 | crizotinib 0.077 | [5] -0.034 | [6] 0.011 | duvelisib 0.019 | gandotinib 0.259 | tozasertib -0.089 | [7] 0.024 | doramapimod 0.084 | ispinesib 0.077

RALY (UniProt Q9UKM9)
Chain of UniProt Q9UKM9 (Q9UKM9 whole entry, looked up): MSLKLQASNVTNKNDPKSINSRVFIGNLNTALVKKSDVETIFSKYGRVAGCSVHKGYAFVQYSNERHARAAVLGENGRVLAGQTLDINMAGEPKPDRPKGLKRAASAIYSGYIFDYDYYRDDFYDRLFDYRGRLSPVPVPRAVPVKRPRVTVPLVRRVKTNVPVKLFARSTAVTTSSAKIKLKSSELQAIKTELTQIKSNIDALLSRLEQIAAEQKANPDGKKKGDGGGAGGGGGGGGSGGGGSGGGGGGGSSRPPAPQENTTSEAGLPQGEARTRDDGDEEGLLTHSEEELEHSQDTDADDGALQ
inactive: [1] -0.038 | filanesib 0.216 | zotarolimus 0.055 | alisertib 0.041 | [2] -0.152 | gefitinib -0.099 | [3] -0.148 | lapatinib 0.22 | pictilisib -0.02 | [4] -0.149 | crizotinib -0.068 | [5] -0.138 | [6] 0.316 | duvelisib -0.161 | gandotinib 0.098 | tozasertib 0.051 | [7] 0.043 | doramapimod 0.01 | ispinesib -0.082
active: idasanutlin 0.72

RSL1D1 (UniProt O76021)
inactive: [1] -0.094 | filanesib 0.543 | zotarolimus 0.055 | idasanutlin 0.363 | alisertib -0.202 | [2] 0.181 | gefitinib -0.031 | [3] -0.065 | lapatinib 0.181 | pictilisib -0.013 | [4] -0.146 | crizotinib 0.037 | [5] -0.33 | [6] 0.456 | duvelisib -0.169 | gandotinib 0.146 | tozasertib 0.066 | [7] -0.037 | doramapimod 0.312 | ispinesib 0.251

RFC3 (UniProt P40938)
inactive: [1] 0.125 | filanesib -0.046 | zotarolimus -0.026 | idasanutlin -0.088 | alisertib -0.021 | [2] -0.042 | gefitinib 0.008 | [3] 0.024 | lapatinib 0.037 | pictilisib 0.035 | [4] 0.029 | crizotinib 0.016 | [5] 0.163 | [6] 0.071 | duvelisib 0.032 | gandotinib -0.042 | tozasertib -0.004 | [7] 0.061 | doramapimod -0.005 | ispinesib 0.067

RNF187 (UniProt Q5TA31)
inactive: [1] 0.028 | filanesib 0.003 | zotarolimus -0.006 | idasanutlin -0.032 | alisertib -0.104 | [2] 0.047 | gefitinib -0.012 | [3] -0.053 | lapatinib -0.07 | pictilisib -0.037 | [4] -0.097 | crizotinib -0.018 | [5] -0.019 | [6] -0.027 | duvelisib 0.015 | gandotinib -0.111 | tozasertib -0.069 | [7] 0.038 | doramapimod 0.015 | ispinesib 0.191

SETD3 (UniProt Q86TU7)
inactive: filanesib -0.132 | zotarolimus 0.009 | idasanutlin -0.086 | alisertib -0.022 | [2] 0.052 | gefitinib 0.017 | [3] 0.048 | lapatinib -0.013 | pictilisib 0.03 | [4] 0.007 | crizotinib 0.051 | [5] 0.076 | [6] -0.012 | duvelisib 0.005 | gandotinib 0.021 | tozasertib -0.037 | [7] 0.012 | doramapimod -0.026 | ispinesib 0.059
active: [1] -0.254

RMC1 (UniProt Q96DM3)
Chain of UniProt Q96DM3 (Q96DM3 whole entry, looked up): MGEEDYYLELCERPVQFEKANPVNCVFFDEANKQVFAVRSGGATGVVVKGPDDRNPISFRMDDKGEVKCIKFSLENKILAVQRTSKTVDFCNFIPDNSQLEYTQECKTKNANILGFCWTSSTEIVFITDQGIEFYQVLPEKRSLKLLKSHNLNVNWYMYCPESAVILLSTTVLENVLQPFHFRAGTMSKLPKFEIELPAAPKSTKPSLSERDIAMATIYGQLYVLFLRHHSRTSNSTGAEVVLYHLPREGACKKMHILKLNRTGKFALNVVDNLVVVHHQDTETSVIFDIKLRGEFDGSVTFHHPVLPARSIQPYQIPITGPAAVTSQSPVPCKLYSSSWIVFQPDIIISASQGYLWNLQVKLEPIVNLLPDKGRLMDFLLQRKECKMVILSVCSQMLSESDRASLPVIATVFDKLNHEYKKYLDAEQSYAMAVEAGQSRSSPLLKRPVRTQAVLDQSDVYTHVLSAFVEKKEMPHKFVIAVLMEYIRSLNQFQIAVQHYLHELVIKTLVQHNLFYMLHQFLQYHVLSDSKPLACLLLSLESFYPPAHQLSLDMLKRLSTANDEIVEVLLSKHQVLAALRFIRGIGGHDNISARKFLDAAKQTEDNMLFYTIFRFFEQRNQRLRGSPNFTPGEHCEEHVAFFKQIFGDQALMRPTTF
active: crizotinib -0.509 | ispinesib -0.254
inactive: [1] -0.002 | filanesib -0.058 | zotarolimus -0.015 | idasanutlin -0.047 | alisertib -0.059 | [2] -0.006 | gefitinib 0.045 | [3] 0.044 | lapatinib -0.029 | pictilisib -0.105 | [4] 0.021 | [5] 0.061 | [6] -0.012 | duvelisib -0.005 | gandotinib 0.027 | tozasertib 0.026 | [7] 0.066 | doramapimod 0.038

RSF1 (UniProt Q96T23)
Chain of UniProt Q96T23 (Q96T23 whole entry, looked up): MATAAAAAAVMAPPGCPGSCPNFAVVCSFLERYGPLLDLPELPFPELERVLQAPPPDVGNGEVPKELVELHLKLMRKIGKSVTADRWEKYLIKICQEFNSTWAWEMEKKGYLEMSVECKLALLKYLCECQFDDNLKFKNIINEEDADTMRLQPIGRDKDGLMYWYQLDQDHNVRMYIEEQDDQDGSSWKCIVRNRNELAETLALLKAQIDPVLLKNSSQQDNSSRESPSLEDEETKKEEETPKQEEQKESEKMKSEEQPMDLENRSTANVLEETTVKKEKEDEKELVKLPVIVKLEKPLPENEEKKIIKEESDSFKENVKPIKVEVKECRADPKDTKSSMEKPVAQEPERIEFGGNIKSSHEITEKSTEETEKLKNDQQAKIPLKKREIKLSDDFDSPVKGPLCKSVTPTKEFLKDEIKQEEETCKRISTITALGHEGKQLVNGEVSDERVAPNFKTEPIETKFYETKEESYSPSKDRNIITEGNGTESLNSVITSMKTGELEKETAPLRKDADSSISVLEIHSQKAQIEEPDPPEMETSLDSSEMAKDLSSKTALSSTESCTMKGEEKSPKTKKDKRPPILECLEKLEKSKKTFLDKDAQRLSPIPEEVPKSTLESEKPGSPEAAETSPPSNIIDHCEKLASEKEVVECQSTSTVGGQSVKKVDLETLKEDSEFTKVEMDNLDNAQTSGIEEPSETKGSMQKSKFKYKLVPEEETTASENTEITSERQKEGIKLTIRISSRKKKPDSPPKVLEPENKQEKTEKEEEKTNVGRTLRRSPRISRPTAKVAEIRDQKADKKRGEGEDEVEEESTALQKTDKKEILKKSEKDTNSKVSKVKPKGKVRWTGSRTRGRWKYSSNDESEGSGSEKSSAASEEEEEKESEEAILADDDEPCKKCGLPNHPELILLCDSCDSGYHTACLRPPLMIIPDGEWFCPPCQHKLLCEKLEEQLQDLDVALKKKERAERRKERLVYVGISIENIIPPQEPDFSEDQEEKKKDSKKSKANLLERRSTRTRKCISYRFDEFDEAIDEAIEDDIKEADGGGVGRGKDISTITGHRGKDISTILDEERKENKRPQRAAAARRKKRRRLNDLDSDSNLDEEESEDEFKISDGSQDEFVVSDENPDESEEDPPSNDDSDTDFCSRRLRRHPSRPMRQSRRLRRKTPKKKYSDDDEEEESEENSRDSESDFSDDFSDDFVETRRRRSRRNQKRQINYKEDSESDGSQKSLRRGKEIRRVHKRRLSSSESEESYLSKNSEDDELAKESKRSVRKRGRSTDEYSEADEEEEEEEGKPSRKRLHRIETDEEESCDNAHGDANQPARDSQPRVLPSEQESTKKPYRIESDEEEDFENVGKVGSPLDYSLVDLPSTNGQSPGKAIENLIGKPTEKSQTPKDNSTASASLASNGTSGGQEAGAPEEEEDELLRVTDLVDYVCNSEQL
inactive: [1] 0.267 | filanesib -0.078 | zotarolimus 0.023 | idasanutlin -0.147 | alisertib -0.067 | [2] -0.018 | gefitinib 0.037 | [3] -0.17 | lapatinib 0.004 | pictilisib 0.114 | [4] 0.056 | crizotinib -0.054 | [5] -0.002 | [6] -0.058 | duvelisib 0.108 | gandotinib -0.104 | tozasertib 0.228 | [7] 0.194 | doramapimod 0.043 | ispinesib 0.087

From the supplement of paper PMC10849652
